# JMJD2A Tudor inh: qHTS Assay for Inhibitors of JMJD2A-Tudor Domain. Lysine-specific demethylase 4A (Homo sapiens), O75164. AlphaScreen JMJD2A-Tudor / H3K4me3 peptide binding. Potency, µM (doses to about 114 µM), for the others: at the top dose activity change, negative = inhibition, hits mostly inhibitors. 4.4% of 390,000 active; note: % is set by controls: 0 for no effect and ±100 for the full control effect; nearly all actives have a fitted effect of over 50% in size
# BAZ2B block: qHTS Assay for Inhibitors of BAZ2B | 4.4% of 360,000 active | AlphaScreen BAZ2B-H3K14Ac peptide displacement | AID 504333, 2011 | Bromodomain adjacent to zinc finger domain protein 2B (Homo sapiens), Q9UIF8 | Potency, µM (highest dose often 114 µM), without a hit: at the highest dose activity change, negative = inhibition, hits mostly inhibitors; note: % is set by controls: 0 for no effect and ±100 for the full control effect; nearly all actives have a fitted effect of over 60% in size
#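 Protein-peptide AlphaScreen: BAZ2B 50 nM, b-H3K14Ac 50 nM, 1x PBS pH 7.4 + 0.01% Tween-20. Preincubation 30 min RT; cpd 30 min RT (top 110 uM); beads 20 min RT, light-protected.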
# G9a inh: qHTS Assay for Inhibitors of Histone Lysine Methyltransferase G9a; Potency, µM (top dose mostly 102 µM), inactives show at the highest dose activity, negative = inhibition, usual class: inhibitors; Histone-lysine N-methyltransferase EHMT2 (Homo sapiens), Q96KQ7; 8.8% of 350,000 active; G9a H3K9 monomethylation, AlphaScreen, 2 h; note: % is set by controls: 0 for no effect and ±100 for the full control effect; nearly all actives have a fitted effect of over 75% in size
#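 Using a bead-based AlphaScreen, monomethylated H3K9 product from 2 h room-temperature reactions (G9a 20 nM, peptide 500 nM, SAM 20 uM) was detected with 0.5 ug/mL rabbit anti-H3K9me1 antibody.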
# GLS inhibitor: qHTS for Inhibitors of Glutaminase (GLS). GLS enzymatic activity, qHTS titration. Glutaminase kidney isoform, mitochondrial (Homo sapiens), O94925. Potency, µM (doses to about 45.5 µM), for the others: at the top dose activity change, negative = inhibition, hits mostly inhibitors. 0.21% of 410,000 active; note: % is set by controls: 0 for no effect and ±100 for the full control effect
# Target sequence (O94925 whole entry, looked up, canonical isoform): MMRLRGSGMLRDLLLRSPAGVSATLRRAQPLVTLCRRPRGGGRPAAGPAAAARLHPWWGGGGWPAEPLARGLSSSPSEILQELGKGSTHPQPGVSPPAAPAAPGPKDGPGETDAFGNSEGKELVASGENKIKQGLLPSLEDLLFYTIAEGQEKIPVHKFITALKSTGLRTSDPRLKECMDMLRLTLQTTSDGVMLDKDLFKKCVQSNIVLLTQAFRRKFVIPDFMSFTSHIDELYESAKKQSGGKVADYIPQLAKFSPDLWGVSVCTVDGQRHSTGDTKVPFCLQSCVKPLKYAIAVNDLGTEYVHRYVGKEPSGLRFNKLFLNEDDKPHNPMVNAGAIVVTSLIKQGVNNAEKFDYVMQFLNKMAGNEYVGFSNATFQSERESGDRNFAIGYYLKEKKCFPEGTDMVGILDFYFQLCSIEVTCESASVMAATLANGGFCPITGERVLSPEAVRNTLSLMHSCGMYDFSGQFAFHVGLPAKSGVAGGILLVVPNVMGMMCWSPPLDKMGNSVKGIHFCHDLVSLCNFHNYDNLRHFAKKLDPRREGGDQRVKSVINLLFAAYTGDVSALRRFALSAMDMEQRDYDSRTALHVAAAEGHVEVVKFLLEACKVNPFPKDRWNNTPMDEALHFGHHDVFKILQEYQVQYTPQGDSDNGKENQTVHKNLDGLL
#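 Assay buffer: 45 mM KH2PO4 pH 8.2, 0.02% Tween-20. hKGA acts on L-glutamine (1 mM solution added); product glutamate is reported by an oxidase/peroxidase Amplex Red coupling, with fluorescence taken at baseline and 30 min.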
# L3MBTL1 inh: qHTS Assay for the Inhibitors of L3MBTL1; AlphaScreen L3MBTL1–H3K9me1 peptide binding; 0.66% of 230,000 active; Potency, µM (series often up to 57.1 µM), inactives show at the top dose activity, negative = inhibition, usual class: inhibitors; Lethal(3)malignant brain tumor-like protein 1 (Homo sapiens), Q9Y468; note: % is set by controls: 0 for no effect and ±100 for the full control effect; nearly all actives have a fitted effect of over 60% in size
#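 First, the protein-peptide complex forms for 30 min at room temperature (L3MBTL1 50 nM, biotinylated H3K9me1 peptide 75 nM). Next, compounds are pin-transferred and incubated 30 min. Finally, AlphaScreen beads are added and read after 30 min.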
# HP1b chromo inh: HTS for Inhibitors of HP1-beta Chromodomain Interactions with Methylated Histone Tails; Chromobox protein homolog 1 (Homo sapiens), P83916; AlphaScreen HP1-beta / biotin-H3K9me3 peptide binding; Potency, µM (series often up to 114 µM), inactives show at the highest dose activity change, negative = inhibition, actives largely listed as inhibitors; 0.56% of 390,000 active; note: nearly all actives have a fitted effect of over 70% in size
#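 AlphaScreen: HP1-beta (50 nM) preformed 30 min with biotin-H3(1-18)K9me3 peptide (50 nM) in PBS pH 7.4, 0.01% Tween-20. Compound added for 30 min at RT, then streptavidin donor/nickel chelate acceptor beads (10 ug/mL) for 30 min.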
# An asterisk follows results filed as active; ? = inconclusive; · = not tested or not shown; [ ] = dose if it differs, or a comment. Compounds with a hit are over-represented: about 10% of the library has one in this group of screens. Calls come from the whole dose curve; as a rule, active = well fitted curve in the direction sought with a large enough effect; inconclusive = small, poorly fitted or top-dose-only effect, or another doubt; inactive = no such curve, though single readings can be large; an effect the other way counts as inactive or inconclusive. Potency is the fitted concentration of half-maximal effect.
SMILES,JMJD2A Tudor inh,BAZ2B block,G9a inh,GLS inhibitor,L3MBTL1 inh,HP1b chromo inh
Cc1nnc(SCc2cc(=O)oc3cc(O)ccc23)n1Cc1ccccc1,2%,0%,-31%[59 µM],-1%,3%,34%
Cc1cccc(CC(=O)Nc2cccc(-c3nc4cccnc4s3)c2)c1,-14%,0%,-7%[59 µM],2%,·,71%
Cc1sc(-n2c(C)cc(/C=C3\SC(=S)NC3=O)c2C)c(C#N)c1C,40µM*,86%,?,32%,50%,?
COc1cccc(NC(=O)C(=O)NCCCn2ccnc2)c1,-23%,79µM*,-17%,5%,-10%,1%
Cc1ccc(CNc2nc(-c3ccco3)nn2C(=O)c2ccccc2[N+](=O)[O-])cc1,?,8.9µM*,13µM*,0%,·,?
C/C(=N\NC(=O)CSc1nc2ccccc2o1)c1cccc(O)c1,-21%,-5%,-5%,5%,·,18%[57 µM]
O=C(NCC1CCCO1)c1csc2c1CCCCC2 (stereo not given),-8%,3%,0%[59 µM],-2%,1%,22%
COc1ccccc1NS(=O)(=O)c1cc(NC(=O)c2ccccc2C)ccc1N1CCOCC1,-15%,·,·,-1%,·,9%
O=[N+]([O-])c1cccc2ccc(/C=C/c3ccc(C(F)(F)F)cc3)nc12,?,-6%,35µM*,0%,0%,-20%
COc1ccc(NC(=S)N2CCCN(Cc3cccc(Cl)c3)C2)cc1,?,?,12%[59 µM],17%,·,4%
COc1ccc(Cc2nnc(SCC(=O)N(C)c3ccccc3)o2)cc1,-13%,-6%,18%,2%,·,26%
c1ccc(COc2ccc(OCCCNC3CCCC3)cc2)cc1,5µM*,45µM*,?,-24%,·,-54%
CCC(=O)Nc1nnc(-c2ccc(Cl)s2)o1,-19%,·,-10%,-2%,·,25%
CCOc1c(Br)cc(CNc2ccc(N3CCOCC3)cc2)cc1OC,50µM*,25µM*,11µM*,68%,·,?
Cc1ccc(NC(=S)NNC(=S)Nc2cccc(C(F)(F)F)c2)cc1,?,-27%,20µM*,1%,·,?
CC(C)[C@H](NC(=O)OC(C)(C)C)C(=O)N/N=C/c1cccc2nccnc12,-8%,-39%,4.5µM*,12%,·,18%
CC(=NNC(=S)Nc1ccc(C)cc1)c1ccccn1,79µM*,·,·,23%,·,?
CCO/C=C1/C(=O)N(Cc2ccccc2)C(=O)c2ccccc21,-24%,-3%,14µM*,13%,-2%,47%
CN(C(=O)CSc1nc2ccc(NC(=O)CCc3ccccc3)cc2s1)c1ccccc1,-14%,-13%,-2%[59 µM],6%,·,29%
Cc1ccc(NC(=S)Nc2cccc3cnccc23)cc1,-27%,?,35µM*,33%,·,-7%
O=S(=O)(Nc1ccc(N2CCOCC2)cc1)c1cc(Cl)ccc1Cl,?,-31%,45µM*,7%,·,-6%
CCN1C(=O)c2cccc3cccc1c23,32µM*,36%,-23%[12.7 µM],-6%,·,9%
Cc1ccc(-n2c(Cn3c(C)nc4ccccc43)n[nH]c2=S)cc1,8.9µM*,2%,10µM*,-1%,-8%,34%
Cc1ccc(Nc2ccc(N3CCN(C(=O)c4cccc([N+](=O)[O-])c4)CC3)nn2)cc1,-29%,-34%,-5%[59 µM],1%,·,8%
CCOc1ccccc1NC(=O)C1CCN(S(=O)(=O)c2ccc3c(c2)CCCN3C(C)=O)CC1,-14%,5%,11%[59 µM],0%,·,14%[57 µM]
SMILES,JMJD2A Tudor inh,BAZ2B block,G9a inh,GLS inhibitor,L3MBTL1 inh,HP1b chromo inh
O=C(O)/C=C/C(=O)Nc1ccc(OCc2ccccc2)cc1,-18%,-28%,56µM*,5%,·,51%
COc1ccccc1OC(C)C(=O)Nc1c(C(=O)c2ccc(Cl)cc2)oc2ccccc12 (stereo not given),6%,-1%,12%[59 µM],3%,·,42%
Clc1ccc(-c2ccc(-c3nn4c(-c5ccco5)nnc4s3)o2)cc1,?,·,·,0%,·,-2%
CC(C)c1ccc(Nc2nc(Cl)nc(Cl)n2)cc1,89µM*,?,40µM*,1%,6%,3%
COc1ccc(S(=O)(=O)CC(=O)c2cc3cccc(C)c3oc2=O)cc1,-33%,-34%,50µM*,-1%,·,28%
O=C(O)CN1C(=O)/C(=C\c2ccccc2OCc2ccccc2)SC1=S,·,·,·,-3%,·,·
O=C(Cn1cc(COc2c(F)c(F)cc(F)c2F)nn1)c1ccc(O)cc1,40µM*,·,·,3%,·,64%
CC[n+]1ccccc1/C=C/Nc1ccccc1,-12%,-6%,45µM*,10%,-23%,38%
COc1ccc(-n2c3c(cc(-c4nc(-c5ccc(Cl)cc5)cs4)c2=O)C(=O)CC(C)(C)C3)cc1,-14%,?,4.5µM*,2%,·,46%
CCc1ccc(/C=C/c2c[nH]c3ccccc23)[n+](CC)c1,?,0%,7.1µM*,8%,3%,22%
CCOc1ccc(NC(=O)Cn2c3ncccc3c(=O)n2-c2ccc(CC)cc2)cc1,14%,5%,0%[59 µM],1%,·,39%
Cc1ccc(OCCC(=O)Nc2ccc(S(=O)(=O)Nc3cc(C)nc(C)n3)cc2)cc1,-10%,-7%,-45%,7%,0%,28%
COc1cccc(OC)c1-c1nn2c(-c3n[nH]c4c3CCC4)nnc2s1,-15%[57.1 µM],·,·,·,·,13%[57 µM]

# High-throughput results from PubChem.
